# Assay results from PubChem BioAssay (NCATS).
# Inconclusive results are not listed. A call without a number means that no potency is given here. Calls of active or inactive are those of the source. Unless noted, the call rests on the fitted dose curve; in most records, active means well fitted curve in the direction sought with a large enough effect; inconclusive means small, poorly fitted or top-dose-only effect, or another doubt; inactive means no such curve, though single readings can be large; an effect the other way counts as inactive or inconclusive.
# Columns and labels:
# [1] = molecular target: Glucocorticoid receptor (Homo sapiens) (UniProt P04150); assay: GR-GFP Redistribution (AID 450;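 active means compounds whose dose series gives a full or clear partial fitted curve of increased nuclear translocation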; further: potency means the concentration at half of the fitted maximal effect); details: U2OS GR-GFP nuclear translocation, laser cytometry, 2 h
# [2] = molecular target: Mitogen-activated protein kinase 10 (Mus musculus) (UniProt Q61831); assay: JNK3 AlphaScreen Assay (AID 530; active means well fitted curve in either direction with a large enough effect, not every such curve was filed as active;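 further: kinase came from lysate of stimulated human HepG2 cells; signal reports phosphorylation of biotinylated GST-cJun 1-79 at Ser73 with 10 µM ATP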)
# How it was run: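 Phosphorylation of biotinylated GST-cJun(1-79) at Ser73 is measured by AlphaScreen proximity luminescence. Enzyme is JNK3 in HepG2 lysates activated with interleukin-1beta and tumor necrosis factor alpha; ATP is 10 uM final.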
# [3] = molecular target: 3',5'-cyclic-AMP phosphodiesterase 4B (Homo sapiens) (UniProt Q07343); assay: qHTS Assay for Inhibitors of PDE-IV (AID 607; active means well fitted activation curve with a large enough effect in the main read-out, with a control signal flat, not every such curve was filed as active)
# How it was run: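 Cell-based read-out of cAMP via a modified cyclic nucleotide-gated channel and membrane potential dye (535/590 nm) in HEK293 cells expressing PDE4 endogenously. Compounds tested up to 22.9 uM final; 100 uM RO 20-1724 reference.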
# [4] = qHTS Assay for Lipid Storage Modulators (AID 1519; calls by dose curve); details: Drosophila S3 cells, BODIPY lipid droplet/cell ratio, laser cytometry, cells loaded with oleic acid
# How it was run: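 Cells seeded at 5,000 per well were treated with compounds over a concentration series and loaded with oleic acid (400 uM, as added). Lipid droplet fluorescence (488 nm excitation, 500-530 nm channel) was read by laser-scanning cytometry and normalized to 20 uM Triacsin C.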
# [5] = molecular target: Ubiquitin carboxyl-terminal hydrolase 1 (Homo sapiens) (UniProt O94782); assay: Inhibitors of USP1/UAF1: Pilot qHTS (AID 504865);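 further: rhodamine fluorescence freed from ubiquitin-rhodamine substrate followed over time; top concentration of the series differs between compounds; nearly all actives have a fitted effect of over 35% in size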
# How it was run: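 USP1/UAF1 complex (1nM) preincubated with compound 15 min at room temperature, then Ub-Rho substrate (150nM final) added. Fluorescence read kinetically at 480/540 nm, 6 reads every 60 seconds. Buffer: 50mM HEPES pH 7.8, 0.5mM EDTA, 0.1 mg/ml BSA, 1mM TCEP, 0.01% Tween-20.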
# [6] = molecular target: DNA dC->dU-editing enzyme APOBEC-3G (Homo sapiens) (UniProt Q9HC16); assay: qHTS for inhibitors of Vif-A3G interactions: Validation (AID 588379)
# How it was run: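 Yellow fluorescence (Ex 488, Em 500-530) of Vif-coexpressing HeLa A3G-eYFP cells, scanned by Acumen cytometer, reports blocked A3G degradation. Cells plated at 700/well overnight at 37 deg C before compound addition, then a further overnight compound incubation at 37 deg C.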
# [7] = tested on: Zika virus NS2B-NS3 protease; assay: Primary screen GU AMC qHTS for Zika virus inhibitors (AID 1347154); further: nearly all actives have a fitted effect of over 70% in size
# How it was run: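 Unlinked Zika NS2B hydrophilic domain/NS3 protease domain noncovalent complex (25 nM final) in 10 mM Tris-HCl pH 8.0, 0.01% Tween 20, with AMC peptide substrate. Fluorescence (ex 340, em 450 nm) change over 15 min, room temperature; percent inhibition fitted to 4-parameter Hill equation.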
# [8] = Counterscreen qHTS for small molecule stabilizers of the endoplasmic reticulum resident proteome: GLuc-NoTag assay (AID 1508627)
# How it was run: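 Secreted GLuc lacking the SERCaMP modification is measured in SH-SY5Y cells exposed to compound for 19 h and then to thapsigargin (100 nM, 4 h) to deplete ER calcium; hits retested at 11 concentrations, up to 76.6 uM.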
# [9] = Confirmatory qHTS for small molecule stabilizers of the endoplasmic reticulum resident proteome: Secreted ER Calcium Modulated Protein (SERCaMP) assay (AID 1508628); further: nearly all actives have a fitted effect of over 40% in size
# How it was run: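 Reporter secretion upon ER calcium depletion (100 nM thapsigargin, 4 h, 37C) is measured as medium luminescence with coelenterazine, after 16 h compound pretreatment of SH-SY5Y-GLuc-SERCaMP cells; primary at three concentrations up to 38.3 uM, follow-up at 11 (up to 76.6 uM).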
# [10] = Primary qHTS for small molecule stabilizers of the endoplasmic reticulum resident proteome: Secreted ER Calcium Modulated Protein (SERCaMP) assay (AID 1508630)
# How it was run: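 The SH-SY5Y reporter protocol was run at 3 concentrations up to 38.3 uM (primary) or 11 concentrations (follow-up): 16 h compound, 100 nM thapsigargin for 4 h, then extracellular luciferase luminescence.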
# Sequence of Glucocorticoid receptor (Homo sapiens) (P04150 whole entry, looked up): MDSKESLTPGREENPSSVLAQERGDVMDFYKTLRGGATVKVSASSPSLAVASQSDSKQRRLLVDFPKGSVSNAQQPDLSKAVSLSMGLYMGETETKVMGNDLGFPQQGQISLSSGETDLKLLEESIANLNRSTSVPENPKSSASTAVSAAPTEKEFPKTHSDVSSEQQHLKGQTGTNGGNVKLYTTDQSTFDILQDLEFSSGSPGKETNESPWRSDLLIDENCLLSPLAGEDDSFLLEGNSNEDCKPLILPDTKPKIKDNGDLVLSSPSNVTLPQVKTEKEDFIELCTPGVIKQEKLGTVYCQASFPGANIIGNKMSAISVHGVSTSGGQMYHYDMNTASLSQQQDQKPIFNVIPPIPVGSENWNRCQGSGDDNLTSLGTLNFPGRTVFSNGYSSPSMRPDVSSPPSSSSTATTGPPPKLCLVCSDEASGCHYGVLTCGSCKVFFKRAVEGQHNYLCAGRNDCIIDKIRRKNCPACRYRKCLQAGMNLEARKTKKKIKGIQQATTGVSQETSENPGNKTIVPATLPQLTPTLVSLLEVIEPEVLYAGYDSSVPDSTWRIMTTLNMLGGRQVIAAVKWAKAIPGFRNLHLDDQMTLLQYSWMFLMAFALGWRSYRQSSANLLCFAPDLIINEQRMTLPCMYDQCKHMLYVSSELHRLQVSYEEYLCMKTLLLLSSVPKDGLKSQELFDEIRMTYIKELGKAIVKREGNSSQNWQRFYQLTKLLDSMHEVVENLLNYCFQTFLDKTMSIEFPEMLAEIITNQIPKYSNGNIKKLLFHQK
# Sequence of 3',5'-cyclic-AMP phosphodiesterase 4B (Homo sapiens) (Q07343 whole entry, looked up): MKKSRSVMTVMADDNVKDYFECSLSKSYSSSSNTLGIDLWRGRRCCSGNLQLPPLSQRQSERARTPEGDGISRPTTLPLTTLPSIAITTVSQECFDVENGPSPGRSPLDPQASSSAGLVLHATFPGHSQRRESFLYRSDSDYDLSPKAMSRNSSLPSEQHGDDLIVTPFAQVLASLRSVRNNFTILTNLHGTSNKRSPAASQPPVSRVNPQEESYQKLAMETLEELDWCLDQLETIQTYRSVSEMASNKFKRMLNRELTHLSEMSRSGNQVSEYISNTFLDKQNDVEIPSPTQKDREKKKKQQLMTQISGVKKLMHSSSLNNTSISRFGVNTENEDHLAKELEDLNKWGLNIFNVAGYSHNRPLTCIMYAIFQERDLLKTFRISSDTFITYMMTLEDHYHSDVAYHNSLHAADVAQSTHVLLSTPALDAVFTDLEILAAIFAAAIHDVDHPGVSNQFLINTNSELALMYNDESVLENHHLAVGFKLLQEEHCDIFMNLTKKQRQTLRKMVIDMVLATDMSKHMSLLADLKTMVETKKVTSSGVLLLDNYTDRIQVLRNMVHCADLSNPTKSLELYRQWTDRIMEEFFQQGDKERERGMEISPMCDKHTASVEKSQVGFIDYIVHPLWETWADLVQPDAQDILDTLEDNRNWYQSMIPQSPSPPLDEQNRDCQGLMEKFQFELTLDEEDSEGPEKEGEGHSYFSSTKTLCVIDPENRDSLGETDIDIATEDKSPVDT
# Sequence of DNA dC->dU-editing enzyme APOBEC-3G (Homo sapiens) (Q9HC16 whole entry, looked up): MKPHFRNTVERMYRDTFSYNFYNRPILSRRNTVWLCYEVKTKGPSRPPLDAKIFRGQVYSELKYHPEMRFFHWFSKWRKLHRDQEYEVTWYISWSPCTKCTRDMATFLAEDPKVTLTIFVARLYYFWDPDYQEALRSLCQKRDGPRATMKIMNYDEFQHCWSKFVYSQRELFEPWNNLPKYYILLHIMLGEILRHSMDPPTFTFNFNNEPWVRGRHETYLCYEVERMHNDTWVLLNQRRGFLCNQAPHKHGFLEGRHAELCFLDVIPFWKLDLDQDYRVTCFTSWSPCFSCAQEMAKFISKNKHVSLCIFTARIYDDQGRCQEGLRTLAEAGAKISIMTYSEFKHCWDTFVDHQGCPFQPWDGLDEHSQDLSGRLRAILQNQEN
# Sequence of Ubiquitin carboxyl-terminal hydrolase 1 (Homo sapiens) (O94782 whole entry, looked up): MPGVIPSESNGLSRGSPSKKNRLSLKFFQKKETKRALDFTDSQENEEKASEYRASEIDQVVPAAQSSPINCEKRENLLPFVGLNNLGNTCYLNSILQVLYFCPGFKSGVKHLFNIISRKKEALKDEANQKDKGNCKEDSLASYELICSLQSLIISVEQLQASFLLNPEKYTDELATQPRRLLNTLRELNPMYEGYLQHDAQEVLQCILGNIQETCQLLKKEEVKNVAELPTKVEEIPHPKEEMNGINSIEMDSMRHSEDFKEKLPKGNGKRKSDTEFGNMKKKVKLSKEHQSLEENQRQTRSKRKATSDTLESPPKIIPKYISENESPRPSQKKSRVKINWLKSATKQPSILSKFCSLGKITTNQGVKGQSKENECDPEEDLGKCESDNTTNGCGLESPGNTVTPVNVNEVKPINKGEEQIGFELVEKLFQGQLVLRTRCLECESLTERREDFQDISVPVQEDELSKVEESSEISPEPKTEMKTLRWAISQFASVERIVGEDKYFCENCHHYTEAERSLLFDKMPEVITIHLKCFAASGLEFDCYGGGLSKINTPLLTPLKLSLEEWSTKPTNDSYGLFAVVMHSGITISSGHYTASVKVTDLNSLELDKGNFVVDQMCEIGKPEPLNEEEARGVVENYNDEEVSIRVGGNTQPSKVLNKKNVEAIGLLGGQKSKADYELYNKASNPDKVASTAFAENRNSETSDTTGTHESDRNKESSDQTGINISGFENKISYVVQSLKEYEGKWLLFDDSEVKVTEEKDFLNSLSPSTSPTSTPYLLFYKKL
structure (smiles),measurement,setting,value
NC(N)=NCCCCCCCCCCN=C(N)N,Potency,[1],> 46 µM (inactive)
same,outcome,[2],inactive
same,Potency,[3],inactive
same,"activity change, negative = inhibition",[4]; at 57.5 µM (top of the series),-3.22% (inactive)
same,max response,[4]; measured here: cell count channel max response,7.9%
same,max response,[4]; measured here: lipid channel max response,7.14%
same,Potency,[5],inactive
same,Potency,[6],inactive
same,Potency,[7],inactive
same,Potency,[8],inactive
same,Potency,[9],inactive
same,Potency,[10],inactive
